Screens (PubChem BioAssay)
Sampled rows, rich in hits. Any-hit rate of the full collection: about 2.3%.
p53 PUMA act – mutant p53 pathway reactivation; SW480 PUMA-promoter luciferase; activation, % at 9.98 µM; actives 1.5% (n = 28,000); AID 624151; in the data active means activation above about 52%
ID4 binder – binders of human ID4 protein. P47928. small molecule microarray, Flag-ID4 binding, fluorescence F/B. calls only. actives 1.2% (n = 31,000); call rule not given here;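 further: a binder raises fluorescence above local background on the spot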
Target sequence (P47928 whole entry, looked up): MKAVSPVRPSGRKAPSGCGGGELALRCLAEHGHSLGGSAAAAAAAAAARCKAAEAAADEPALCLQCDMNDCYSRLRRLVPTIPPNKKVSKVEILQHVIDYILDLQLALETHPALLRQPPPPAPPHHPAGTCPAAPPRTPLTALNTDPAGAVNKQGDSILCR
Starred values were filed as active, the others as inactive; i = inactive; / = not tested or not shown; + = active, no number.

SMILES | p53 PUMA act | ID4 binder
CNC[C@@H]1Oc2ccc(NS(C)(=O)=O)cc2CC(=O)N([C@@H](C)CO)C[C@@H]1C | -4 | +
COc1cccc(NC(=O)N(C)C[C@@H]2Oc3ncc(/C=C/c4ccccc4)cc3C(=O)N([C@H](C)CO)C[C@@H]2C)c1 | 5 | +
O=c1cc(-c2ccccc2)oc2ccccc12 | / | i
C[C@H](CO)N1C[C@H](C)[C@H](CN(C)CC2CCCCC2)OCc2cn(nn2)CCCC1=O | / | i
NCCCCCNC(=O)[C@H]1C[C@H]2C(=O)NCC(=O)N2[C@H]1c1cccc(OCCO)c1 | / | i
Cc1ccc2nc(Nc3nc(CSc4nnc(C)s4)cc(=O)[nH]3)nc(C)c2c1 | 54* | i
CNC[C@@H]1Oc2ccc(NS(=O)(=O)c3ccccc3)cc2C(=O)N([C@H](C)CO)C[C@H]1C | 6 | i
CNC[C@H]1Oc2ncc(C3=CCCC3)cc2C(=O)N([C@H](C)CO)C[C@H]1C | 1 | +
Cc1nnc(SCc2cc(=O)[nH]c(Nc3nc(C)c4ccccc4n3)n2)s1 | 20 | i
NCCCCCNC(=O)[C@@H]1C[C@@H]2C(=O)NCC(=O)N2[C@@H]1c1cccc(OCCO)c1 | / | +
C[C@H](CO)N1C[C@H](C)[C@H](CN(C)C(=O)Nc2ccccc2)Oc2ncc(/C=C/c3ccccc3)cc2C1=O | 0 | +
CCc1ccc(OCCSc2nc(C)cc(=O)[nH]2)cc1 | 59* | i
COc1ccc(NC(=O)COc2ccc(Cl)c(C)c2)c([N+](=O)[O-])c1 | 74* | i
Cc1sc2nc(SCC(=O)Nc3c(F)cc(F)cc3Br)n(C)c(=O)c2c1C | -4 | i
C[C@H](CO)N1C[C@H](C)[C@@H](CN(C)C(=O)Nc2ccccc2F)Oc2cc(-c3ccc(C(=O)N(C)C)cc3)ccc2S1(=O)=O | -8 | +
Cc1ccc(C(=O)NCCN2CCOCC2)cc1S(=O)(=O)N1CCCCC1 | 6 | i
Cn1nnc2cc(NC(=O)NCc3ccco3)ccc21 | 18 | i
CCCNC(=O)N(C)C[C@@H]1Oc2ncc(-c3ccccc3)cc2C(=O)N([C@@H](C)CO)C[C@H]1C | 12 | /
NCCCCCCNC(=O)[C@@H]1C[C@@H]2C(=O)N[C@@H](Cc3ccccc3)C(=O)N2[C@@H]1c1ccc(O)cc1 | / | +
C=CCOC(=O)[C@@H]1[C@H]2C(=O)O[C@H](c3ccccc3)[C@H](c3ccccc3)N2[C@H](c2ccc(OCCOC(=O)[C@@H]3C[C@@H]4C(=O)N[C@@H](Cc5ccccc5)C(=O)N4[C@@H]3c3ccc(O)cc3)cc2)[C@@]12C(=O)Nc1ccccc12 | / | i
Cc1ccc(N(CC(=O)Nc2ccccc2-c2ccccc2)S(C)(=O)=O)cc1C | -7 | i
COc1ccc(-c2nc3ccccc3s2)cc1NC(=O)COc1ccc(Cl)cc1Cl | 74* | i
CCn1c(SCC(=O)Nc2cc(C)c(Cl)cc2OC)nnc1-c1cnccn1 | -7 | i
CCN(C(=O)C(C)Oc1ccccc1)c1ccccc1C (stereo unspecified) | -4 | i
O=C(NCCN1CCOCC1)c1ccc(Cl)c(S(=O)(=O)N2CCOCC2)c1 | -10 | +
SMILES | p53 PUMA act | ID4 binder
COc1ccccc1OCC(=O)Nc1cccc(-c2nc3ccccc3s2)c1 | 67* | i
O=[N+]([O-])c1ccc(NCCNCCO)cc1 | -2 | i
COc1cccc(NC(=O)CSc2nnc(-c3ccc(Cl)cc3)n2-c2ccc(F)cc2)c1 | -39 | i
C[C@H](CO)N1C[C@H](C)[C@H](CN(C)C(=O)Nc2ccccc2F)Oc2ncc(-c3ccc(F)cc3)cc2C1=O | 15 | i
CNc1ccccc1C(=O)OC1OC(C)C(O)C(O)C1O (stereo unspecified) | 12 | +
O=C(NC(Cc1ccc(F)cc1)C(=O)O)c1ccccc1 (stereo unspecified) | -8 | i
COC(=O)c1ccc(COc2ccc3c(c2)oc(=O)c2cc(OC)ccc23)o1 | 5 | i
COCCNC(=O)COc1ccc(OCCNC[C@@H](O)COc2ccccc2)cc1 | -13 | i
COc1ccc(C(=O)Nc2ccc(C(=O)OCc3cccc([N+](=O)[O-])c3)cc2)cc1 | 6 | i
O=C(COc1ccccc1Cl)Nc1ccc2oc(-c3ccccc3Br)nc2c1 | 38 | i
CCOC(=O)N1CCN(Cc2nnc(-c3ccc4c(c3)OCO4)o2)CC1 | 8 | i
CNC[C@@H]1OCCCC[C@H](C)Oc2ccc(NC(=O)Nc3ccc4c(c3)OCO4)cc2C(=O)N([C@@H](C)CO)C[C@@H]1C | 2 | +
O=C(CSc1nnc(-c2cccnc2)n1-c1ccccc1)N1CCN(c2ccc(F)cc2)CC1 | -3 | +
CNC[C@@H]1Oc2ncc(-c3ccc(OC)cc3)cc2C(=O)N([C@H](C)CO)C[C@H]1C | 23 | +
Cc1nn2c(-c3cccc(NC(=O)CN4CCOCC4)c3)nnc2c2ccccc12 | 53* | i
COc1ccc(NC(=O)COc2cc(C)c(Br)cc2C)c([N+](=O)[O-])c1 | 3 | i
CNC[C@H]1Oc2c(NC(=O)c3cnccn3)cccc2C(=O)N([C@H](C)CO)C[C@H]1C | 8 | i
CC(Oc1ccc(Br)cc1)C(=O)Nc1ccccc1[N+](=O)[O-] (stereo unspecified) | 10 | i
CSc1n[nH]c(=O)c2cc(C)nn12 | 4 | i
COc1cc(/C=C/c2cc(O)cc(O[C@@H]3O[C@H](CO)[C@@H](O)[C@H](O)[C@H]3O)c2)ccc1O[C@@H]1O[C@H](CO)[C@@H](O)[C@H](O)[C@H]1O | 15 | /
COc1ccc2[nH]c(C(=O)O)c(CCC(=O)O)c2c1 | 2 | i
C[C@@H]1CN([C@@H](C)CO)C(=O)c2cc(-c3ccc(F)cc3)cnc2O[C@@H]1CN(C)C(=O)Nc1ccccc1F | -7 | +
C[C@@H]1CN([C@@H](C)CO)C(=O)CCCn2nncc2CO[C@H]1CN(C)CC1CCCCC1 | / | +
Cc1cc(I)ccc1NC(=O)CN(c1c(C)cccc1C)S(C)(=O)=O | -5 | i
C[C@@H]1CN([C@H](C)CO)C(=O)c2cc(/C=C/c3ccccc3)cnc2O[C@@H]1CN(C)C(=O)Nc1ccc(C(F)(F)F)cc1 | -25 | i
SMILES | p53 PUMA act | ID4 binder
O=C(CSc1nnc(-c2ccccc2)n1-c1ccccc1)Nc1ccc(C(F)(F)F)cc1 | 19 | i
CNC[C@@H]1Oc2ccc(NC(=O)Nc3ccc4c(c3)OCO4)cc2CC(=O)N([C@@H](C)CO)C[C@@H]1C | 5 | i
COC(=O)C1c2c(oc3cc(CO)cc(O)c3c2=O)C=CC1O (stereo unspecified) | 2 | /
C[C@H]1CN([C@@H](C)CO)C(=O)c2cc(NC(=O)Nc3ccc4c(c3)OCO4)ccc2O[C@H]1CN(C)C | -3 | i
COCCNC(=S)N1CCN(Cc2ccco2)CC1 | -1 | +
O=C(CCCN1C(=O)c2ccccc2C1=O)Nc1ccc(Nc2ccccc2)cc1 | 55* | i
CCOc1cc(C2NC(=S)NC(C)=C2C(=O)Nc2ccccc2C(=O)OC)cc(Br)c1O (stereo unspecified) | -4 | i
COc1ccc(S(=O)(=O)NCCc2c[nH]c3ccccc23)c2ccccc12 | 3 | i
COc1ccc(C(=O)Nc2sc3c(c2C(=O)NC2CCS(=O)(=O)C2)CCCC3)cc1OC (stereo unspecified) | -5 | i
CCCC(=O)Nc1ccc2c(c1)OC[C@@H](C)N(CCc1ccccc1)C[C@@H](C)[C@H](OC)CN(C)C2=O | / | i
